Compound activity deposited in PubChem by Buhrlage Lab, Dana-Farber Cancer Institute and Novartis Institutes for BioMedical Research (Cambridge, Mass).
A selection: hits, their analogues and other compounds. The true share with any hit is near 13%.
USP8 inh = human USP8 deubiquitinase inhibition; purified USP8, Ub-rhodamine cleavage fluorescence, 30 min; hit rate 4.2% among 47,000; AID 1645853; P40818; inhibition, % at 20 µM
USP28 block = blocks human USP28 ubiquitin-rhodamine cleavage; hit rate 3% among 47,000; inhibition, % at 25 µM; AID 1645857; Q96RU2; purified USP28, Ub-rhodamine cleavage fluorescence, 30 min
USP17 inh = inhibitors of human USP17 deubiquitinase; A8MUK1; purified USP17, Ub-rhodamine cleavage fluorescence, 3 h; inhibition, % at 50 µM; hit rate 6.5% among 47,000; AID 1645855
USP10 block = blocks human USP10 ubiquitin-rhodamine cleavage; Q14694; purified USP10, Ub-rhodamine fluorescence, 60 min; inhibition, % at 20 µM; hit rate 1.1% among 47,000
Target sequence (Q14694 whole entry, looked up): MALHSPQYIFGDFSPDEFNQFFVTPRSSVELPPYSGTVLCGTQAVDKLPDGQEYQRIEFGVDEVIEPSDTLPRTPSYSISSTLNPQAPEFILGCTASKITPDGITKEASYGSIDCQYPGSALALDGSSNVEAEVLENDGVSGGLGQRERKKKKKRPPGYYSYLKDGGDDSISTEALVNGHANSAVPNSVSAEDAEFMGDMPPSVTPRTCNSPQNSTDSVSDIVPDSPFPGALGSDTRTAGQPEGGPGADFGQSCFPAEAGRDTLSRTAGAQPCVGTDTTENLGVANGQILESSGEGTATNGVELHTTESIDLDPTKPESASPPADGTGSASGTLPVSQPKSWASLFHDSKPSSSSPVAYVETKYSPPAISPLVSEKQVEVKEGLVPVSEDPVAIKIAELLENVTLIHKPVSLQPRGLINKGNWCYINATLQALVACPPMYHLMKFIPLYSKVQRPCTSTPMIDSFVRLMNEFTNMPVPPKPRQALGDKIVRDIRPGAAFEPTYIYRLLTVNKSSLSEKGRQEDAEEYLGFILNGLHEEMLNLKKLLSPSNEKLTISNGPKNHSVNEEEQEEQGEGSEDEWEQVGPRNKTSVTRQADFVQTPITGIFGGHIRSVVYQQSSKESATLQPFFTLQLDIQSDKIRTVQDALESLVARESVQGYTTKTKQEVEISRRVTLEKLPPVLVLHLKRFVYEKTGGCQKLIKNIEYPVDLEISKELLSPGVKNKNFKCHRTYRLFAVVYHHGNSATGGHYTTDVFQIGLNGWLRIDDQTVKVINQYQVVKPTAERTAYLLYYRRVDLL
USP30 block = human USP30 deubiquitinase inhibition | Q70CQ3 | purified USP30, Ub-rhodamine cleavage fluorescence | inhibition, % at 25 µM | hit rate 5.3% among 47,000
* marks the source's active call; other numbers are inactive results; i = inactive; / = no result shown. Rule as the data show it: active = inhibition above about 30%; inactive = the rest.

SMILES | USP8 inh | USP28 block | USP17 inh | USP10 block | USP30 block
Cc1cc(N2CCN(c3ncccn3)CC2)nc2ccc(NC(=O)C3CC3)cc12 | -12.2 | 29.7 | 24.4 | -0.4 | 6.8
COc1ccc(C(=O)CSc2nnc(-c3cc4ccccc4o3)n2C)cc1 | 11.6 | -0.1 | 13.5 | 11.8 | 1.9
CC(=O)N1CCc2cc(S(=O)(=O)NC(C(=O)Nc3nc4ccc(C)cc4s3)C(C)C)ccc21 (stereo not drawn) | 30.5* | 0.2 | 6.5 | 16.2 | 1.9
COc1cc2nc(SCc3ccncc3)n(Cc3cccc(C(F)(F)F)c3)c(=N)c2cc1OC | 11.4 | -7.9 | -11.5 | -0.1 | -25.8
Cc1ccc2ccc3c(c2n1)OC(N)=C(C#N)C3c1ccncc1 (stereo not drawn) | 65.9* | -19.9 | 5.6 | -1.9 | -8.0
COc1ccc(CNC(=O)c2ccccc2NC(=O)c2ccccc2F)cc1 | 3.3 | 0.1 | 10.0 | 2.3 | 0.9
COc1cccc(CN2CCN(C(=O)c3c(Cl)cnn3C)CC2)c1 | -0.3 | -0.1 | 5.8 | 3.1 | 12.8
Cc1ccc2[nH]c(=O)c(-c3noc(-c4cccnc4)n3)cc2c1 | -3.2 | -41.6 | -23.5 | -2.1 | -237.1
O=C1COc2ccc(NC(=O)c3cnn(Cc4ccccc4)c3)cc2N1 | 1.6 | 11.7 | 63.2* | 2.7 | 19.4
Cc1cc2nc(Nc3ncc4c(n3)CCCC4=O)nc(C)c2cc1C | 0.7 | -7.0 | 0.9 | -0.5 | -8.2
COCCn1c(C(=O)Nc2ccccc2Cl)cc2c(=O)n(C)c(=O)n(C)c21 | -10.4 | -9.9 | 36.2* | 1.9 | -3.0
Cc1cccc(NC(=O)[C@@H]2CCCN2C2=NS(=O)(=O)c3ccccc32)c1C | 46.4* | 0.0 | 34.8* | 6.6 | 31.6*
CC(c1ccccc1)c1nc(-c2ccc(=O)[nH]c2)no1 (stereo not drawn) | 9.7 | 60.9* | -2.5 | -1.1 | 7.9
COc1cc(OC)c2c(=O)cc(-c3ccccc3)oc2c1OC | 6.4 | 3.5 | 1.0 | 3.2 | 36.8*
COc1ccc(NC(=O)C2Cc3ccccc3CN2S(=O)(=O)c2ccc(F)cc2)cc1OC (stereo not drawn) | 4.3 | 19.2 | 1.3 | 1.6 | -2.7
O=C(c1cc(-c2ccc(Cl)cc2)n[nH]1)N1CCN(CCOc2ccc(Cl)cc2)CC1 | -10.4 | 2.2 | 5.2 | -1.5 | 11.7
Cc1cc(Nc2ccc(Cl)cc2)n2nc(-c3cccnc3)nc2n1 | 16.4 | 4.0 | 12.0 | 4.9 | 13.1
COc1ccc(-c2cc(-c3nnc(CSc4nc5ccccc5n4C)o3)c3ccccc3n2)cc1OC | 3.1 | 16.7 | 57.7* | -10.2 | 0.5
Cc1ccccc1C1CC(=O)Nc2c1c(C)nn2-c1ccc2nnc(C)n2n1 (stereo not drawn) | 2.1 | 18.4 | 11.1 | 2.7 | 29.4
O=C(NCC1(O)CCc2ccccc21)c1ccc2c(c1)OCO2 (stereo not drawn) | -0.7 | 10.1 | 15.0 | 6.2 | 33.2*
Cc1ccc(C(=O)N[C@@H](C)c2nnc3ccccn23)cc1 | -7.3 | 20.3 | 2.1 | 2.2 | 10.7
COc1ccc(-c2cc(-c3ccccc3)nc(SCC(N)=O)c2C#N)cc1OC | 27.5 | -9.8 | 75.1* | 22.4 | -7.1
Cc1ccc(NC(=O)NCc2nnnn2-c2ccccc2)cc1 | 2.2 | 10.8 | 0.4 | 3.9 | 17.6
CCN1CCN(C(=O)c2ccc3c(c2)N(C)C(=O)C2CCCCN32)CC1 (stereo not drawn) | 13.4 | -7.5 | 0.7 | -7.1 | -46.9
CC(C)Nc1ncnc2c1c(C(=O)N1CCOCC1)c1ccccn12 | 16.6 | -20.0 | -1.0 | -8.7 | -66.7
SMILES | USP8 inh | USP28 block | USP17 inh | USP10 block | USP30 block
CCCCN1CCN(c2ccc3c(c2)CCC3)C1=O | 6.0 | 7.7 | 3.7 | 1.6 | -1.4
CC(CCc1ccccc1)NCc1c(C(=O)O)n(Cc2ccccc2)c2ccccc12 (stereo not drawn) | -12.0 | 21.9 | 1.5 | 2.4 | 10.0
O=C1N(CC2CCCCC2)CCN1c1ccc2c(c1)CCC2 | 25.3 | 11.9 | 31.0* | 9.1 | 19.0
COc1ccc(C)cc1NC(=O)C(NS(=O)(=O)c1ccc2c(c1)CCN2C(C)=O)C(C)C (stereo not drawn) | 19.3 | 13.3 | 26.9 | -3.3 | 54.4*
COc1cccc(/C=C/c2nc(C#N)c(N3CCN(C(=O)c4cccs4)CC3)o2)c1 | 11.8 | 20.6 | 8.1 | 7.3 | 52.2*
O=C(CC(C(=O)c1ccccc1)c1cccs1)c1ccc(Cl)cc1 (stereo not drawn) | -59.3 | -3.1 | -23.5 | 3.1 | -12.6
COc1ccc(-n2c(=O)c(CCC(=O)O)nc3ccccc32)cc1 | 15.1 | -7.3 | 50.1* | -0.7 | -45.1
COc1cc(NC(=O)CSc2cc(=O)n(C)c3cc(Cl)ccc23)cc(OC)c1OC | -23.1 | -3.1 | -15.2 | -8.7 | -1.7
CCCOc1ccc(-c2ccc(-c3nc(CCC)no3)cc2)cc1 | 20.6 | 2.7 | 12.7 | 0.4 | 17.4
O=C(N[C@H]1[C@H](O)[C@H](O)C[C@@H]1c1ccc(N2CCOCC2)nc1)c1cc2ccccc2s1 | 12.1 | -5.5 | -17.7 | 0.6 | -66.7
COc1ccc(S(=O)(=O)N2CCCCCC2)cc1C(=O)Nc1ccc2[nH]c(=O)[nH]c2c1 | 10.9 | 47.4* | 30.2* | 6.8 | 49.8*
O=C(Cc1nnc(-c2cnccn2)o1)Nc1ccc(C(F)(F)F)cc1 | 55.1* | 14.6 | 15.5 | -0.6 | 4.4
O=C(Nc1cc(S(=O)(=O)N2CCOCC2)ccc1N1CCCC1)c1cc(=O)[nH]c2ccccc12 | -12.1 | -14.4 | -11.3 | -1.8 | -78.8
CCN(CC)c1cc(C)c2cc(NC(=O)c3ccncc3)ccc2n1 | -10.9 | 70.9* | -16.6 | -10.4 | -20.0
Cc1ccc(C(=O)NCC(=O)Nc2nc3ccccc3[nH]2)c(C)c1 | -0.9 | 12.6 | 56.5* | 4.5 | -22.3
CCC(=O)N1c2ccc(S(=O)(=O)N3CCOCC3)cc2CC1C (stereo not drawn) | -17.7 | 1.3 | -4.1 | -0.6 | -5.4
Cc1cccc(NC(=O)Cn2cc(-c3nc(C4CC4)no3)ccc2=O)c1 | 12.6 | 1.0 | 5.6 | 4.0 | -11.1
COc1ccc(OCn2ccc(C(=O)Nc3cnn(C)c3C)n2)cc1 | 0.8 | 1.3 | / | -0.1 | -5.1
Cc1ccc(NC(=O)c2noc3c2CCc2sccc2-3)nc1 | 47.3* | -4.6 | 31.8* | 4.5 | -36.9
CCCC(O)CCCCCCCc1cc(O)cc(O)c1C(=O)OC(CCC)CCCCCCCc1cc(O)cc(O)c1 (stereo not drawn) | 14.7 | 25.5 | 91.1* | 76.2* | 20.2
O=C(Cn1cnc(-c2noc(-c3ccccc3)n2)c1)Nc1ccccc1 | 89.8* | / | 28.3 | 42.0* | /
N#Cc1cccc(S(=O)(=O)c2c[nH]c3cc(Cl)ccc3c2=O)c1 | 56.8* | 1.4 | 46.1* | 14.6 | -13.0
O=C(COc1ccc(F)cc1)NC(c1ccc(F)cc1)c1nnc(-c2ccccc2)o1 (stereo not drawn) | -0.6 | 4.8 | 6.3 | 0.6 | 10.8
